# Screening data: PubChem BioAssay, National Center for Advancing Translational Sciences (NCATS)
# Hits are enriched below; roughly 8.7% of the tested compounds scored in any of these assays.
# JMJD2A Tudor – JMJD2A Tudor domain (human) inhibition | O75164 | AlphaScreen JMJD2A-Tudor / H3K4me3 peptide binding | Potency, µM (doses to about 114 µM), for inactives: top-dose activity change, negative = inhibition, hits mostly inhibitors | 4.4% of 390,000 active; note: % is set by controls: 0 for no effect and ±100 for the full control effect; nearly all actives have a fitted effect of over 50% in size
# Target sequence (O75164 whole entry, looked up, the tested form may be a part): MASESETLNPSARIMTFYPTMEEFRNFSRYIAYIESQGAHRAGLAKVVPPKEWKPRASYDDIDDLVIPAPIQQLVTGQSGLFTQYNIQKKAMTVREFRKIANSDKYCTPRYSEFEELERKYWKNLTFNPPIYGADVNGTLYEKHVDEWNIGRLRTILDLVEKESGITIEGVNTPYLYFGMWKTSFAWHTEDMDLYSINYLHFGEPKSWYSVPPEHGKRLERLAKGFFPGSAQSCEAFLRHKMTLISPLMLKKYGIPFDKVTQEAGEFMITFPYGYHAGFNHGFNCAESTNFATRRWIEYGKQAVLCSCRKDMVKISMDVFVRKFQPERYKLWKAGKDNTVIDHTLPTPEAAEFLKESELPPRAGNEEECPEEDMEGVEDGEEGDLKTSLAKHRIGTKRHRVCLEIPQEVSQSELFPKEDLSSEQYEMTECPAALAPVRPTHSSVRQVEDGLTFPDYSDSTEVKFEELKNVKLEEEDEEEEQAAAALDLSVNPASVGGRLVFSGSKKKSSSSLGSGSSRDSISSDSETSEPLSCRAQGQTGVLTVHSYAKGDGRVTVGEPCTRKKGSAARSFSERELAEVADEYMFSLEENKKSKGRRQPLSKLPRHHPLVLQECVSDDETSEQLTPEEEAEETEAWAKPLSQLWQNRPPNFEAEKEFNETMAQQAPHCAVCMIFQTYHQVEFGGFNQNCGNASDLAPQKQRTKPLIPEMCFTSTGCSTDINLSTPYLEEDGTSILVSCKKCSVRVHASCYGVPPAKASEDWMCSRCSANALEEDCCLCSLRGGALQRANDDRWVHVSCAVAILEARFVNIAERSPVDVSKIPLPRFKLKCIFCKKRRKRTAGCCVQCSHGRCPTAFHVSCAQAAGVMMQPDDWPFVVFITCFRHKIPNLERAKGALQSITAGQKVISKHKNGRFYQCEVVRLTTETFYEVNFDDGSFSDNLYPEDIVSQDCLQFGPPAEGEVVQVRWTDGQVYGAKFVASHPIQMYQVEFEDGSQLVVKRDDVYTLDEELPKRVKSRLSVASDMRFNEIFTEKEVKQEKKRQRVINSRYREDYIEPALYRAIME
# Sfp inh – Sfp phosphopantetheinyl transferase inhibition. 3.5% of 310,000 active. Biochemical Sfp PPTase activity, qHTS. Potency, µM, inactives show largest response in the series, negative = inhibition, hits mostly inhibitors;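 note: the enzyme is Sfp with the accession as filed and its product quenches rhodamine fluorescence; 0% = enzyme reaction without inhibitor and -100% = no enzyme wells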
#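 Buffer: 50 mM Hepes-Na pH 7.6, 10 mM MgCl2, 0.01% Nonidet P-40, 0.01% BSA. Enzyme 15 nM, pre-exposed to compound 15 min; substrates then added and fluorescence change tracked over 30 min.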
# HP1b binding inh – HP1-beta chromodomain-methylated histone interaction inhibition. AID 540317. 0.56% of 390,000 active. P83916. AlphaScreen HP1-beta / biotin-H3K9me3 peptide binding. Potency, µM (highest dose often 114 µM), inactives show top-dose activity change, negative = inhibition, most hits filed as inhibitors; note: nearly all actives have a fitted effect of over 70% in size
#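 Compound inhibition of the preformed complex between 50 nM HP1-beta and 50 nM biotinylated H3K9me3 peptide was read by AlphaScreen. Buffer was PBS pH 7.4 with 0.01% Tween-20. Incubations ran 30 min at room temperature, with 10 ug/mL donor/acceptor beads.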
# G9a inh – blocks human histone lysine methyltransferase G9a | G9a H3K9 monomethylation, AlphaScreen, 2 h | Q96KQ7 | Potency, µM (titrated, usually from 102 µM), inactives show at the top dose activity, negative = inhibition, usual class: inhibitors | 8.8% of 350,000 active; note: % is set by controls: 0 for no effect and ±100 for the full control effect; nearly all actives have a fitted effect of over 75% in size
#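 Using a bead-based AlphaScreen, monomethylated H3K9 product from 2 h room-temperature reactions (G9a 20 nM, peptide 500 nM, SAM 20 uM) was detected with 0.5 ug/mL rabbit anti-H3K9me1 antibody.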
# BAZ2B inh – BAZ2B (human) inhibition; Q9UIF8; AlphaScreen BAZ2B-H3K14Ac peptide displacement; Potency, µM (series often up to 114 µM), without a hit: at the top dose activity change, negative = inhibition, hits mostly inhibitors; 4.4% of 360,000 active; note: % is set by controls: 0 for no effect and ±100 for the full control effect; nearly all actives have a fitted effect of over 60% in size
#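 AlphaScreen luminescence quantifies BAZ2B engagement of H3K14Ac peptide; the protein and biotinylated peptide are both at 50 nM final, buffer PBS pH 7.4 with 0.01% Tween-20, all steps at room temperature.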
# 12-LOX inh – blocks human arachidonate 12S-lipoxygenase | P18054 | purified 12hLO, xylenol orange hydroperoxide absorbance | Potency, µM (doses to about 108 µM), for inactives: top-dose activity change, negative = inhibition, usual class: inhibitors | 1.1% of 580,000 active | AID 1671190; note: % is set by controls: 0 for no effect and ±100 for the full control effect
#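 Purified human 12hLO at 150 nM in 25 mM Hepes, 0.01% Triton X-100, pH 7.0, preincubated 15 min at room temperature with compound. Reaction started with 40 uM arachidonic acid, 30 min at room temperature. Hydroperoxide measured by Fe-xylenol orange, 573/405 nm absorbance ratio.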
# * marks the source's active call; other numbers are inactive results; u = inconclusive; x = no result shown; [ ] = another dose, or the depositor's remark. Calls come from the whole dose curve; as a rule, active = well fitted curve in the direction sought with a large enough effect; inconclusive = small, poorly fitted or top-dose-only effect, or another doubt; inactive = no such curve, though single readings can be large; an effect the other way counts as inactive or inconclusive. Potency is the fitted concentration of half-maximal effect.
SMILES,JMJD2A Tudor,Sfp inh,HP1b binding inh,G9a inh,BAZ2B inh,12-LOX inh
COc1ccccc1N1CCN(C(c2ccc(N(C)C)cc2)c2nnnn2CCc2ccccc2)CC1 (stereo unspecified),u,-11%,-49%,2µM*,25µM*,-12%
Cc1[nH]cnc1-c1nccn1Cc1nnnn1-c1ccccc1,x,x,x,x,x,87%
CCc1cccc(C)c1Nc1c(-c2ccc(SC)cc2)nc2sccn12,u,x,u,14µM*,22µM*,u
CCn1c(-c2ccc(S(=O)(=O)N3CCOCC3)cc2)csc1=Nc1ccc(C)c(Cl)c1,-16%,x,-1%,3%[12.7 µM],-6%,-12%
C#CCOCCOCCOCCNc1nc(N2CCN(C(=O)C([C@@H](C)O)n3cc([C@@H](N)CCCCN)nn3)CC2)nc(N2CCN(C(=O)[C@H](CC(N)=O)n3cc([C@@H](N)C(C)C)nn3)CC2)n1 (stereo partly specified),u,x,18%,x,x,-2%
O=C(Nc1nnc(COc2ccc(F)cc2)s1)c1cccs1,-10%,1%,21%,26%[59 µM],-6%,u
Clc1ccccc1OCCCCN1CCCCC1,28µM*,-21%,u,x,u,u
COc1cc(C(=O)NCc2c(C)noc2C)ccc1OC1CCN(C(C)=O)CC1,x,x,x,x,x,1%
CC1CN(C(=O)/C(=C/c2ccco2)NC(=O)c2ccccc2)CC(C)O1 (stereo unspecified),-11%,16%,0%,35µM*,-3%,-21%
Cc1ccc2nc(-c3cccc(Br)c3)c(Cc3cccc(Cl)c3)n2c1,x,x,x,x,x,-4%
COc1ccc(C=CC(=O)c2ccc(OC)c(OC)c2O)cc1OC,50µM*,x,u,x,x,-12%
O=C(CN1C(=O)C2C3C=CC(C3)C2C1=O)Nc1nc2ccccc2[nH]1 (stereo unspecified),11µM*,-2%,6%,79µM*,-35%,5%
COc1ccccc1NC(=O)CSc1nnc(-n2nc(C)cc2C)n1N,x,x,x,x,x,-2%
CCOc1ccc(CNc2ccc(N3CCN(Cc4ccccc4)CC3)cc2)cc1,8.9µM*,-9%,u,x,8.9µM*,-11%
Cn1cc(P(=S)(N2CCOCC2)N2CCOCC2)cc1P(=S)(N1CCOCC1)N1CCOCC1,1%,-13%,3%,45µM*,-9%,-26%
CC(=O)c1ccc(NC(=O)/C(=C\c2ccco2)NC(=O)c2ccco2)cc1,-28%,-9%,18%,50µM*,-1%,-25%
COc1ccc2nc(NC(=O)C3CSC4(C)CCC(=O)N34)sc2c1 (stereo unspecified),-18%,x,26%,u,3%,-13%
COc1ccc(C/C(C)=N/NS(=O)(=O)c2ccc(Br)cc2)cc1,-17%,-18%,30%,25µM*,3%,u
CCCc1cc(=O)n2nc(N3CCC(C(=O)NCc4cccc(Br)c4)CC3)sc2n1,x,x,x,x,x,1%
Cc1ccc2c(CSc3nnc(C4CC4)n3N)cc(=O)oc2c1C,-10%,3%,16%,-18%[59 µM],x,-15%
COc1cccc(CNc2nc3cc(-c4ccccc4)sc3c(=O)n2C)c1OC,x,x,x,x,x,-9%
Cc1ccc(NC(=O)CCCN2C(=O)c3cccc4cccc(c34)C2=O)cc1,79µM*,-24%,0%,46%[59 µM],0%,-24%
C/C(=N/NC(=O)CNc1ccc(C)cc1)c1ccc(Br)s1,u,0%,-5%,35µM*,-18%,-17%
Cc1ccc(N2CCN(C(=O)c3cc4ccccc4oc3=O)CC2)cc1Cl,x,x,x,x,x,18%
CC1=NN(C(=O)c2ccc(Cl)cc2)C(O)(c2ccccc2)C1 (stereo unspecified),u,13%,27%,x,50µM*,1%
COc1ccccc1NCC(=O)N/N=C(\C)c1ccc(Br)s1,-12%,17%,21%,u,-4%,7%
Nc1ccccc1C1CC1,x,x,x,x,x,7.1µM*
COc1cc(CNc2ccc3[nH]c(=O)[nH]c3c2)ccc1OCc1ccc(F)cc1Cl,-3%,-9%,12%,7%,3%,u
CN(C)C(=O)c1ccc(-c2cc(-n3ccnc3)ncn2)cc1,x,-26%,x,-17%[0.501 µM],x,25µM*
COc1ccc(-c2nc(-c3ccccc3)c(-c3cc([N+](=O)[O-])ccc3C)[nH]2)cc1OC,-18%[11.4 µM],4%,u,u,45µM*,u
